Only some compounds are listed: those with a hit (about 19% of all), similar ones and a draw of the others.
HT1080NT lethal: kills 2HG-producing HT-1080-NT fibrosarcoma cells; HT-1080-NT fibrosarcoma viability, CellTiter-Glo ATP luminescence, 48 h; Potency, µM (series often up to 46.1 µM), for inactives: at the top dose activity, negative = less viability, hits mostly cytotoxic; 360,000 compounds, 1.6% hits;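 also: NT is the 2HG producing partner of a matched IDH1 knockdown line; potency is read from the fitted curve at half-maximal effect; 0% = DMSO-treated cells and -100% = media-only wells without cells; nearly all actives have a fitted effect of over 55% in size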
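Luminescent CellTiter-Glo readout after 48 hours of compound exposure at 37 degrees C defined viability of HT-1080-NT cells. Activity was normalized to DMSO wells and cell-free media wells; concentration-response curves were fitted and assigned curve classes.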
HT1080 IDH1KD tx: HT-1080 IDH1 knockdown cell toxicity (counter line). HT-1080 IDH1 knockdown viability, ATP luminescence, 48 h. Potency, µM (titrated, usually from 46.1 µM), inactives show at the top dose activity, negative = toxicity, usual class: cytotoxic. 360,000 compounds, 2% hits;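 also: potency is read from the fitted curve at half-maximal effect; 0% = DMSO wells and -100% = cell-free medium wells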
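% activity derives from luminescence (CellTiter-Glo), normalised to DMSO and no-cell wells. HT-1080-IDH1KD cells, 750/well, had 48 h compound exposure at 37 °C.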
TDP1 cell noCPT: qHTS for Inhibitors of human tyrosyl-DNA phosphodiesterase 1 (TDP1): qHTS in cells in absence of CPT; DT40 Tdp1-/- hTDP1 cells, no CPT, ATP luminescence, 48 h; Potency, µM (top dose mostly 46.2 µM), for inactives: at the highest dose activity change, negative = growth inhibition, actives largely listed as inhibitors; 420,000 compounds, 15% hits; also: potency is read from the fitted curve at half-maximal effect; nearly all actives have a fitted effect of over 55% in size
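Chicken DT40 Tdp1-/- cells stably complemented with human TDP1 were seeded at 400 cells/well with DMSO in place of 20 nM camptothecin. After compound pinning, cells grew at least 48 hr at 37 °C; viability read by CellTiter-Glo luminescence.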
IL-1B inflam inh: blocks inflammasome-driven IL-1 beta release. 360,000 compounds, 4.7% hits. THP-1 LPS/ATP IL-1B secretion, AlphaLISA, 16 h; stronger effect = lower value. activity change, % at 57.5 µM; in the data active = activity change below about -50%; inconclusive = mostly about -30% to -49%
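Secreted IL-1B measured by AlphaLISA bead assay after 16 h compound exposure of THP-1 cells; compounds (final up to 57.5 uM) added 1 h before LPS (250 ng/mL) and ATP (1.25 mM) stimulation; lower signal means less secretion.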
DT40 TDP1 CPT: DT40-hTDP1 cell growth loss with CPT. chicken DT40 Tdp1-/-;hTDP1 cells + 20 nM CPT, ATP luminescence, 48 h. Potency, µM (highest dose often 46.2 µM), for inactives: at the highest dose activity change, negative = growth inhibition, usual class: inhibitors. 420,000 compounds, 12% hits; also: potency is read from the fitted curve at half-maximal effect; nearly all actives have a fitted effect of over 55% in size
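Cell growth measured by CellTiter-Glo luminescence after a minimum 48 h, 37 C compound exposure with 20 nM CPT in Tdp1-knockout DT40 cells stably expressing hTDP1, seeded 400/well; qHTS titration format.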
Numbers without * were called inactive; i = inactive; ? = inconclusive; nt = no result given. Unless noted, calls follow the shape of the dose curve; as a rule, active = well fitted curve in the direction sought with a large enough effect; inconclusive = small, poorly fitted or top-dose-only effect, or another doubt; inactive = no such curve, though single readings can be large; an effect the other way counts as inactive or inconclusive. Unless noted, % is scaled to controls: 0 for no effect and ±100 for the full control effect.

SMILES	HT1080NT lethal	HT1080 IDH1KD tx	TDP1 cell noCPT	IL-1B inflam inh	DT40 TDP1 CPT
Cc1ccc(OCC(O)CNC(C)c2ccccc2)cc1C (stereo unspecified)	0.4%	-21.5%	-104.3%	-22.9	?
Cc1ccc(S(=O)(=O)Nc2ncc(C(F)(F)F)cc2Cl)cc1	-1.6%	-5.2%	-8.2%	-3.5	-0.6%
Cc1cc(Cl)nc2ccccc12	nt	nt	-2.6%	nt	3.5%
CC(C)c1nnc(NC(=O)CSc2nnc(NC(=O)c3c(F)cccc3F)s2)s1	2.6%	-1.5%	5.5%	4.6	1.8%
CCC[n+]1c(C)sc2c(OC)ccc(OC)c21	0.0%	-0.3%	?	-23.6	?
Nc1nc(N)c2[nH]cnc2n1	?	?	8.2µM*	0.0	6.51µM*
Cc1cc(C)c(Cn2c(C(O)c3ccccc3)nc3ccccc32)c(C)c1 (stereo unspecified)	nt	nt	9.2µM*	nt	18.4µM*
COC(=O)c1ccc(N2CCN(C)CC2)c(NC(=O)c2cccs2)c1	3.7%	-0.6%	6.1%	-26.9	4.8%
COc1ccccc1C1SCCN1S(=O)(=O)c1cccc(C(F)(F)F)c1 (stereo unspecified)	-3.8%	-23.2%	15.8µM*	?	-4.5%
O=C1N(c2ccccc2C(F)(F)F)OC1(Cc1ccccc1)c1ccccc1 (stereo unspecified)	-4.8%	-7.1%	?	-79.6*	-21.9%
O=S(=O)(c1ccc(Br)cc1)N1CCN(c2cc(-c3ccccc3)nc3ncnn23)CC1	13.4%	-2.9%	25.9µM*	?	13µM*
O=C(NCCCN1CCOCC1)c1cc(S(=O)(=O)N2CCCCC2)ccc1Cl	4.4%	1.2%	-26.6%	-0.3	-6.8%
O=[N+]([O-])c1csc2ccccc12	3.5%	0.4%	-9.7%	7.3	11.1%
CC1CC(C)CN(c2nc(NCc3ccco3)nc(N)c2[N+](=O)[O-])C1 (stereo unspecified)	3.6%	7.8%	14.6µM*	20.7	16.4µM*
O=S(=O)(c1cccs1)N1CN(Cc2ccc(Cl)cc2)c2nc3ccccc3nc21	10.8%	6.6%	?	-22.0	?
O=C(NCc1ccccn1)C1CCCN(S(=O)(=O)c2cc(Cl)ccc2Cl)C1 (stereo unspecified)	5.8µM*	5.8µM*	8.2µM*	-103.9*	9.2µM*
Cc1cccc(NC(=S)N(C)Cc2cn(C)c3ccccc23)c1	-2.3%	-1.3%	16.4µM*	-23.9	25.9µM*
COc1ccc(/C=C2\C(=O)ON=C2c2ccccc2)cc1	-1.5%	-12.8%	20.6µM*	?	?
CN1CCN(C(=O)c2cc(-c3cccc(Cl)c3)on2)CC1	-0.4%	1.0%	-29.2%	0.9	-8.6%
Cc1ccc(Cl)cc1-n1ncc2c(N3CCC(C)CC3)ncnc21	nt	nt	9.2µM*	nt	23.1µM*
CCO[C@H]1OC(C(=O)N2CCN(C)CC2)=C[C@@H](C2CC2)[C@@H]1CCCO	13.3%	6.0%	-5.6%	24.3	-10.3%
CCOCCN1CCN(C2c3ccccc3CSc3ccccc32)CC1 (stereo unspecified)	?	?	?	-73.6*	?
CC(C)N(Cc1nccn1C)C(=O)c1cc(COc2ccc3ncccc3c2)on1	?	-26.2%	10.3µM*	29.9	?
CCCCCCN1C[C@H](n2cc(C3CC3)nn2)[C@@H](O)C[C@@H]1c1ccc(OC)cc1	-1.4%	1.9%	20.6µM*	3.4	?
CCOC(=O)c1nc2ccc(C)cc2c2c1C1CC(c3c(Cl)cccc31)N2C(=O)OCc1ccccc1 (stereo unspecified)	2.8%	-29.4%	18.4µM*	11.4	14.6µM*

Screening data as filed in PubChem BioAssay.
